Laboratory results as given in PubChem BioAssay.
Values joined by “and” are separate entries in the source; they are usually repeats but may differ in a detail not shown here. Equal entries are not always repeated. Where a structure was tested more than once in an assay, its records may differ in their call. Active and inactive are the calls of the source. No stated cut-off is given here; in the data, active means fold change permeability below about 0.7 or above about 1.3; inactive means in between.

Test: modulators of brain endothelial barrier permeability, primary screen, cell-based, FITC-avidin fluorescence, HTS (AID 1963498); further: test concentration not given here
Settings: actives lie on both sides

Row | SMILES | fold change permeability
1 | C[N+]1(C)CCC(OC(=O)C(c2ccccc2)c2ccccc2)CC1 | 1.6 (active)
2 | CN1CC[C@@]2(C)c3cc(OC(=O)Nc4ccccc4)ccc3N(C)[C@@H]12 | 1.4 (active)
3 | NCCc1c[nH]c2ccccc12 | 1.4 (active)
4 | NCC(O)c1ccc(O)cc1 (stereo not given) | 0.9 (inactive)
5 | CC[C@@H](C(N)=O)N1CCCC1=O | 0.9 (inactive)
6 | CN1C2C=C(c3sccc3Br)CC1CC2 (stereo not given) | 0.9 (inactive)
7 | NC(Cc1cc(O)c(O)cc1O)C(=O)O (stereo not given) | 0.9 (inactive)
8 | COc1cc2c3c(c1OC)-c1ccccc1C[C@H]3N(C)CC2 | 1.9 (active)
9 | COC(=O)N1CCN(C(=O)Cc2ccc(Cl)c(Cl)c2)C(CN2CCCC2)C1 (stereo not given) | 1.3 (active)
10 | CS(=N)(=O)CC[C@H](N)C(=O)O (stereo not given in full) | 0.8 (inactive)
11 | CCn1cc(C(=O)O)c(=O)c2ccc(C)nc21 | 0.9 (inactive)
12 | CN1C2CCC1CC(OC(c1ccccc1)c1ccccc1N)C2 (stereo not given) | 1.1 (inactive)
13 | C[N+]1(C)C2CCC1CC(OC(=O)C(CO)c1ccccc1)C2 (stereo not given) | 1.1 (inactive)
14 | CC(C)NC(C)Cc1ccc(I)cc1 (stereo not given) | 1.8 (active)
15 | CCCN1CCC[C@@H]2Cc3nc(N)ncc3C[C@H]21 | 1.1 (inactive)
16 | NCCc1c[nH]c2ccc(O)cc12 | 1 (inactive)
17 | C[C@]12CCC3C(CC[C@H]4C[C@H](O)CC[C@]34C)C1CC[C@@H]2C(=O)CO (stereo not given in full) | 1.1 (inactive)
18 | O=c1[nH]oc2c1CCNC2 | 1.4 (active)

Row | SMILES | fold change permeability
19 | NCC(CC(=O)O)c1ccc(Cl)cc1 (stereo not given) | 1.1 (inactive)
20 | C=CCN1C[C@H](C)N([C@H](c2ccc(C(=O)N(CC)CC)cc2)c2cccc(OC)c2)C[C@H]1C | 0.7 (active)
21 | Nc1ccc(CCN2CCN(c3cccc(C(F)(F)F)c3)CC2)cc1 | 1.8 (active)
22 | CC(C)(C)NCC(O)c1ccccc1Cl (stereo not given) | 0.7 (active)
23 | CN[C@@H]1C[C@@H](c2ccc(Cl)c(Cl)c2)c2ccccc21 | 1.2 (inactive)
24 | NNC(N)=O | 1 (inactive)
25 | CCCN(CCC)C1CCc2ccc(O)cc2C1 (stereo not given) | 1.1 (inactive)
26 | CO[C@H]1CC[C@@H](O[C@H]2C[C@H]([C@]3(C)CC[C@]4(C[C@H](O)[C@@H](C)[C@@H]([C@@H](C)/C=C(\C)C(=O)[C@H](C)C[C@H](C)C(=O)O)O4)O3)O[C@]3(O[C@@H]([C@H]4O[C@@](O)(CO)[C@H](C)C[C@@H]4C)C[C@@H]3C)[C@@H]2C)O[C@@H]1C | 1.3 (active)
27 | CCN(CC)c1ncnc2c1ncn2[C@@H]1O[C@H](COP(=O)(O)OP(=O)(O)C(Br)(Br)P(=O)(O)O)[C@@H](O)[C@H]1O | 1.1 (inactive)
28 | CCCN(CCC)C1Cc2cc(OC)c(OC)cc2C1 | 0.8 (inactive)
29 | COc1cc([C@@H]2c3cc4c(cc3[C@H](O)[C@H]3COC(=O)[C@H]23)OCO4)cc(OC)c1OC | 1.2 (inactive)
30 | CC1OC1P(=O)(O)O (stereo not given) | 1.1 (inactive)
31 | CC(C)N(CCC(C(N)=O)(c1ccccc1)c1ccccn1)C(C)C (stereo not given) | 0.9 (inactive) and 1.3 (active)
32 | CC(N)C(=O)OC(C)(C)Cc1ccc(Cl)cc1 (stereo not given) | 1.1 (inactive)
33 | O=C(N[C@H]1CN2CCC1CC2)c1c[nH]c2ccsc2c1=O | 0.9 (inactive)
34 | O=P(O)(O)C(O)(Cc1cnc2ccccn12)P(=O)(O)O | 0.8 (inactive)
35 | CCCCCN(C)CCC(O)(P(=O)(O)O)P(=O)(O)O | 1.8 (active)
